Source: PubChem BioAssay
This is a sample that favours compounds with a hit; in the whole collection about 2.1% have one here.
PrP UTR inh = suppresses PrP 5' UTR mRNA reporter expression | cell-based PrP 5' UTR mRNA reporter, plate reader | inhibition, % (test concentration not listed) | 0.35% of 340,000 active; in the data active means inhibition above about 52%; further: 0 = median of the neutral control wells
PfHsp40 yeast = compounds rescuing yeast from Plasmodium falciparum HSP40 toxicity; AID 504582; S. cerevisiae expressing PfHsp40, growth rescue, ATP luminescence; growth rescue, % at 12.5 µM; 0.68% of 340,000 active; in the data active means growth rescue above about 28%, passing the limit was not always enough;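 further: yeast W303a lacking pdr1 and pdr3 grown in galactose medium; growth measured after three days at 30 °C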
BJeLR viability = kills HRASV12-expressing BJeLR cells; BJeLR (HRASV12) viability, CellTiter-Glo ATP luminescence, 48 h; inhibition, % (concentration not given with the values); 0.17% of 300,000 active; AID 1554; in the data active means inhibition above about 50%
MazEF act = increases E. coli MazEF RNase cleavage of RNA. FAM/BHQ RNA-DNA oligo cleavage fluorescence, 5 h. activation, % at 20 µM. P0AE70. 0.32% of 350,000 active. AID 504720; in the data active means activation above about 50%
Target sequence (P0AE70 whole entry, looked up): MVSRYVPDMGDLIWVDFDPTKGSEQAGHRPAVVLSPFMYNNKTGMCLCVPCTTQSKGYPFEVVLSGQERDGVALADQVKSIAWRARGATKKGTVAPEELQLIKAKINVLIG
PrPC TRFRET = cell surface PrPC inhibition, primary TR-FRET screen; P04156; TR-FRET read-out; inhibition, % at 13.8 µM; 0.43% of 370,000 active; in the data active means inhibition above about 24%; further: 0% = median of the test wells and 100% = reference compound wells
DUSP3 inh = inhibitors of human VHR1 phosphatase (DUSP3) | P51452 | recombinant VHR phosphatase, pNPP absorbance | inhibition, % at 13.3 µM | 0.52% of 290,000 active; in the data active means inhibition above about 50%
Target sequence (P51452 whole entry, looked up): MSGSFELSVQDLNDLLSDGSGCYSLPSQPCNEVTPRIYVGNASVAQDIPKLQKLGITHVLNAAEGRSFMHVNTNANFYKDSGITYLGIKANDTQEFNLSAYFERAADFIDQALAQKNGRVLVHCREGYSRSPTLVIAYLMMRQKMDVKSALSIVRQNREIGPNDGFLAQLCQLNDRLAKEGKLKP
An asterisk follows results filed as active; / = no result given.

SMILES | PrP UTR inh | PfHsp40 yeast | BJeLR viability | MazEF act | PrPC TRFRET | DUSP3 inh
CCCC(C(=O)NC(C)(C)CC)N(Cc1ccco1)C(=O)CNS(=O)(=O)c1ccccc1 (configuration not stated) | -4.7 | 2.5 | 3.3 | 5.6 | 5.4 | 57.6*
COCc1ccc(C(=O)N2CCCC(N(C)CCc3ccccc3)C2)s1 (configuration not stated) | / | / | / | 1.2 | -11.0 | /
Cc1c(C(=O)NCCSCc2c(F)cccc2Cl)cnn1-c1ccc(Cl)cc1 | -7.8 | 132.4* | -6.4 | 0.6 | 10.7 | 20.1
Cc1ccccc1CS(=O)(=O)Cc1ccc(C(=O)Nc2c(C)cccc2C)o1 | / | / | / | / | -4.7 | /
COCCCN1C2=C(C(=O)CC(C)(C)C2)C(c2ccc(OC)c(OC)c2)C2=C1CC(C)(C)CC2=O | -21.2 | 0.3 | 7.1 | -2.2 | -5.4 | 51.3*
Cc1cccc(NC(=S)NNC(=O)c2csc3c2CCC(C)C3)c1 (configuration not stated) | -34.1 | 104.5* | 5.7 | 1.2 | 9.1 | -1.7
Cc1ccc(C(=O)NCC(=O)OC(C)C(=O)NC2CCCCC2C)cc1C (configuration not stated) | -20.8 | -0.8 | -8.8 | 6.0 | 0.3 | /
Cc1cc(OCc2nnc(SC(C)C(=O)O)n2Cc2ccccc2)ccc1Cl (configuration not stated) | -15.9 | 1.5 | 0.2 | 3.1 | -1.8 | -5.2
Cc1ccc(C(=O)Nc2nnc(CC(=O)N/N=C/c3ccncc3)s2)cc1 | -22.9 | 0.2 | 0.2 | 14.6 | -0.8 | 1.2
Cc1cc(C)c(S(=O)(=O)NC2CC3CCC2C3)c(C)c1 (configuration not stated) | -22.7 | 64.3* | -0.6 | 0.2 | 1.2 | 4.1
O=C(N/N=C/c1cc(Br)c(O)c(Br)c1O)c1ccc2c(c1)OCCO2 | -15.7 | 152.1* | 11.3 | 8.7 | 1.6 | 21.5
CN(Cc1cccc2cnccc12)C(=O)CCc1nnc(CCc2ccccc2)o1 | -38.9 | 17.2 | 6.4 | 0.4 | -8.4 | 13.4
COc1cc(C(=O)C(=O)c2cc(OC)c(O)c(OC)c2)cc(OC)c1O | -17.3 | -0.1 | 4.4 | -2.7 | -1.4 | 53.0*
C[C@H]1NC(=O)[C@@]2(C)[C@@H](c3ccccc3)[C@H]3COc4ccccc4[C@@H]3N2C1=O | -26.4 | 0.5 | / | 5.4 | 5.8 | /
CC12CN3CC(C)(CN(C1)C3c1ccccc1Cl)C2O (configuration not stated) | -31.7 | -0.1 | 1.8 | -10.0 | 4.5 | 16.1
Cc1ccc(S(=O)(=O)c2cc3c(=O)n4ccccc4nc3n(C)c2=N)cc1 | -16.6 | -0.8 | -28.9 | 3.8 | -2.2 | 9.6
CCN1C(=O)NC(=O)/C(=C\c2cn(CC(=O)N3CCCC3)c3ccccc23)C1=O | -5.7 | 0.8 | 7.1 | -199.0 | 3.2 | 35.0
O=c1[nH]c(=O)n(Cc2ccccc2Cl)c(O)c1C=Nc1ccc(F)cc1 | 7.4 | 1.0 | 2.3 | 53.0* | -2.6 | 6.2
CCCc1ccc(Oc2cn[nH]c2-c2ccc(O)c(C)c2O)cc1 | -8.1 | 83.3* | 2.6 | 14.0 | 14.9 | -16.7
COc1ccc(CN2CCC(Oc3ccc(C(=O)NCc4ccccn4)cc3)CC2)c(F)c1 | -10.1 | 0.1 | 0.4 | -1.5 | -5.7 | 57.1*
Nc1ccc(-c2cc3ccccc3oc2=O)cc1 | 84.7* | -0.6 | 6.7 | 3.5 | -24.2 | 8.5
CC(=O)c1c2c3c(c(Br)ccc3n(C)c1=O)C(=O)c1ccccc1-2 | 5.2 | -1.2 | -5.5 | 32.9 | -44.8 | 1.8
Cc1cc2cc(CNC(=O)c3ccc(Br)o3)ccc2n1C | 2.2 | -0.4 | -5.3 | -11.5 | 20.8 | 25.8
O=C(Nc1csnn1)OCc1ccccc1 | -39.9 | -1.2 | / | 5.3 | -8.4 | /
COCCN1C2=C(C(=O)CC(C)(C)C2)C(c2ccc(OC)c(OC)c2)C2=C1CC(C)(C)CC2=O | 4.3 | -0.5 | -8.7 | 4.6 | -11.5 | 15.4
SMILES | PrP UTR inh | PfHsp40 yeast | BJeLR viability | MazEF act | PrPC TRFRET | DUSP3 inh
O=C(Nc1ccc(Cl)cc1Cl)c1cc2ccccc2o1 | -48.9 | -1.3 | 3.3 | -2.4 | -6.8 | 38.7
Clc1ccc(-n2nnc(-c3nccs3)n2)cc1Cl | -29.3 | 0.5 | -5.9 | 5.2 | 1.2 | 21.2
O=c1c2sc3ccccc3c2[nH]c(=S)n1CCN1CCOCC1 | -24.7 | -2.0 | -3.8 | 4.3 | 4.0 | 13.1
Cc1ccc(C)c(N(C(=O)c2csnn2)C(C(=O)NC2CCCCC2)c2ccccn2)c1 (configuration not stated) | -36.6 | 0.4 | -15.3 | 1.6 | 2.9 | 50.4*
COc1ccc(NC(=O)CSc2nnc(-c3cccc(O)c3)o2)cc1 | -57.5 | 1.5 | -10.5 | 8.1 | -1.0 | 2.1
Cc1ccc(C)c(NC(=O)C2CCN(C(=O)c3cccs3)CC2)c1 | -31.3 | 1.5 | -2.2 | 2.0 | 3.9 | 25.5
COc1ccc(NC(=O)CSc2nnc(-c3cccnc3)s2)cc1 | -7.1 | 1.6 | -3.2 | 0.3 | -1.5 | 10.1
N#CC1=C(N)SC(N)=C(C#N)C1c1cccc(O)c1 | -25.9 | 1.2 | 7.0 | -297.3 | 27.2* | 16.8
Cc1oc2cc(Br)c(O)c(Br)c2c1-c1ccccc1 | -37.9 | 96.9* | 7.0 | -4.3 | / | 13.3
COc1ccc(CNC(=O)C(c2ccco2)N(C(=O)c2snc(C(N)=O)c2N)c2ccccc2OC)cc1 (configuration not stated) | -3.0 | 0.5 | -5.3 | 1.1 | -0.1 | 24.1
CCC(=Cc1ccccc1OC)c1ccncc1 | -28.1 | 0.4 | / | 0.2 | -1.6 | /
OC(c1cccc(CN2CCCCC2)c1)c1ncc(-c2ccccc2Cl)[nH]1 (configuration not stated) | / | / | / | / | -4.7 | /
CNC(=S)N/N=C(\C)c1ccc(C(C)(C)C)cc1 | -6.3 | -0.3 | 2.7 | -0.5 | 2.9 | 59.9*
CCNC(=O)C1CCCN(C(=O)C(c2ccccc2)c2ccccc2)CC1 (configuration not stated) | / | / | / | / | -3.6 | /
O=Cc1c(OCc2ccccc2)ccc2ccccc12 | -57.6 | 100.5* | 2.6 | 13.7 | 6.3 | 12.1
C#CCOCCOCCOCCNc1nc(N2CCN(C(=O)[C@H](CCCCN)n3cc([C@@H](N)C(C)CC)nn3)CC2)nc(N2CCN(C(=O)[C@H](Cc3cc4ccccc4[nH]3)n3cc([C@@H](N)CC(C)C)nn3)CC2)n1 (some centres not stated) | 1.5 | 38.6* | 1.6 | -21.9 | / | 24.8
O=C(NCc1cccs1)c1ccc2sc(COCCO)nc2c1 | / | / | / | / | 0.3 | /
Cc1cnc(NS(=O)(=O)c2ccc(N)cc2)nc1-c1ccccc1O | / | / | / | -1.3 | -8.6 | /
CCOc1ccc(N2CC(C(=O)Nc3ccc(S(=O)(=O)N4CCCC4)cc3)CC2=O)cc1 (configuration not stated) | -16.5 | -1.2 | -2.6 | 8.9 | -0.9 | 55.2*
CN1C/C(=C/c2ccncc2)C(=O)/C(=C/c2ccncc2)C1 | -16.3 | -1.6 | 71.8* | -10.9 | -12.7 | 48.2
CCSc1nc(-c2cccs2)nc2ccccc12 | -12.3 | 1.5 | 17.2 | -18.3 | 6.0 | -0.5
CCOc1cc(S(=O)(=O)NC2CCCCCC2)ccc1F | -13.4 | 47.6* | 9.3 | 1.0 | 2.9 | -26.5
COc1cccc(C(=O)Nc2sc(C(C)C)cc2C(N)=O)c1OC | -5.4 | 604.0* | -2.5 | -1.1 | 0.3 | 7.4
COCCCNC(=O)c1ccc(S(=O)(=O)c2ccc(C)cc2)c(NC(C)=O)c1 | -33.9 | 91.2* | -3.0 | -0.1 | -2.6 | 20.6
COc1ccc(/C=C/C(=O)c2cc(F)ccc2OC(=O)c2ccccc2)cc1OC | 0.7 | -0.4 | 25.9 | -6.7 | -6.7 | /
Cc1cc(N2CCC(C(=O)NC3CC3)CC2)nc(-c2ccccc2)n1 | -27.4 | -0.8 | 10.2 | 2.8 | -5.2 | 12.8
